“And” between values parts separate entries of the source, which are not always exact repeats. Equal entries are not always repeated. The panel holds about 79,000 compounds, 15% with a hit somewhere; the sample as a whole holds those more often. The source made the active and inactive calls. Cut-off read from the data, not from the text of the source: active = growth inhibition above about 70%; inactive = the rest.
Assays:
[1] = NCI Yeast Anticancer Drug Screen. Data for the rad50 strain (AID 155);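 note: 0% = growth of vehicle-only cultures of the same strain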; settings: S. cerevisiae rad50 strain growth inhibition; at 50.0 µM; stronger effect = higher value
Procedure, shortened: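 Vehicle-treated cultures provide the reference for the growth inhibition reported for compound-exposed, repair-deficient yeast.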

[2] = NCI Yeast Anticancer Drug Screen. Data for the mec2-1 strain (AID 157); settings: S. cerevisiae mec2-1 strain, at 50.0 µM, stronger effect = higher value
Procedure, shortened: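 Test agents were screened against the mec2-1 yeast strain, with defined DNA repair or cell cycle alteration. Growth was scored as inhibition against vehicle-only controls.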

[3] = NCI Yeast Anticancer Drug Screen. Data for the sgs1 mgt1 strain (AID 161);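 note: 0% = growth of cultures given vehicle only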; settings: S. cerevisiae sgs1 mgt1 strain, at 50.0 µM, stronger effect = higher value
Procedure, shortened: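 Mutant yeast exposed to compound; growth scored against vehicle-only wells.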

[4] = NCI Yeast Anticancer Drug Screen. Data for the cln2 rad14 strain (AID 165);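 note: 0% = growth equal to vehicle treated cultures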; settings: S. cerevisiae cln2 rad14 strain, at 50.0 µM, stronger effect = higher value
Procedure, shortened: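 Growth of compound-exposed yeast (cln2 rad14 genotype) measured and expressed as inhibition relative to vehicle.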

[5] = NCI Yeast Anticancer Drug Screen. Data for the bub3 strain (AID 167); settings: S. cerevisiae bub3 mutant strain, at 50.0 µM, stronger effect = higher value
Procedure, shortened: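 Mutant yeast screening strain plus compound; vehicle-treated cultures serve as the 0% inhibition reference.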

[6] = NCI Yeast Anticancer Drug Screen. Data for the mlh1 rad18 strain (AID 175); settings: S. cerevisiae mlh1 rad18 strain growth inhibition; at 50.0 µM; stronger effect = higher value
Procedure, shortened: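 In this whole-cell yeast screen, a strain with altered DNA damage repair is challenged with compound, and its growth is measured against matched vehicle-treated controls.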

Measured: growth inhibition

Nc1nc(N)c2n[nH]nc2n1
inactive: [1] -18.5% | [2] -6.45% | [3] -22.1% | [4] -105% | [5] 3.55% | [6] -15.3%

CC1=CC(=O)C=CC1=Nc1ccc(N(CCCl)CCCl)cc1
inactive: [1] 22.4% | [2] 11.2% | [3] 6.65% | [4] 2.95% | [5] -1.45% | [6] -5.25%

O=C(O)CCC(=O)O
inactive: [1] -8.1% and 5.7% | [2] -16.6% and -2.05% | [3] -22.3% and -6.35% | [4] -41.9% and 13.8% | [5] -28% and -2.05% | [6] -13.1% and 11.2%

CCCCC1(CCS)C(=O)NC(=O)NC1=O
inactive: [1] -5.55% | [2] -11.8% | [3] -4.75% | [4] -10.1% | [5] -4.05% | [6] -17.1%

CN1CCC2CCCCN2CC1=O (stereo not given)
inactive: [1] -4.15% | [2] 0.45% | [3] -1% | [4] -4.35% | [5] -12% | [6] -4%

N#Cc1ccc(CCl)cc1
inactive: [1] 39.1% | [2] 7.55% | [3] 7.45% | [4] -6.05% | [5] 2.95% | [6] 41.7%

CN(C)CCc1ccccc1
inactive: [1] -15.1% | [2] 2.35% | [3] 13.9% | [4] 20.8% | [5] -2.3% | [6] 11.1%

CN1C2CCC1CC(=O)C2
inactive: [1] -14.6% | [2] -48.2% | [3] -32.6% | [4] -8.35% | [5] -29.9% | [6] -27.4%

[O-][N+]12CCCCC1C1CC(C2)C2CCCC(c3ccccc3)N2C1 (stereo not given)
inactive: [1] 3.55% | [2] -25.1% | [3] -22.8% | [4] -34.8% | [5] -28% | [6] -59.2%

CCCN=Cc1ccccc1O.CCCN=Cc1ccccc1O.[Ni]
inactive: [1] 37.5% | [2] 9.4% | [3] 18.6% | [4] -35.9% | [5] 4.85% | [6] 29.8%

CCN(CC)C(=O)N1CN(c2ccccc2)C2(CCN(CCCC3(c4ccc(F)cc4)OCCO3)CC2)C1=O
inactive: [1] 24.7% | [2] 24.1% | [3] 48% | [4] 19.7% | [5] 23.8% | [6] 49.9%

CC(=O)CC(C)=O.[Cl][Sb]1([Cl])[CH2]CC[CH2]1
inactive: [1] -22.4% | [2] -11.8% | [3] -17.1% | [4] -0.75% | [5] 1.25% | [6] 5.55%

O=C(N=[C-]c1ccc[oH+]1)c1cccnc1.O=C(N=[C-]c1ccc[oH+]1)c1cccnc1.[Ni+2]
inactive: [1] -24.7% | [2] -34.5% | [3] -3.4% | [4] -25.4% | [5] -31.8% | [6] 5.65%

O=C(Cl)c1cc([N+](=O)[O-])cc([N+](=O)[O-])c1
inactive: [1] 48.1% | [2] 26.1% | [3] 45.9% | [4] -10.2% | [5] -1.6% | [6] 46.6%

CC(=O)O.CC(=O)O.CC(=O)O.CC(=O)O.CC(=O)O.CC(=O)O.O.[Ti].[Ti]
inactive: [1] -6.65% | [2] -23.8% | [3] -23.6% | [4] -4.2% | [5] -10.1% | [6] -34%

C[C@]12CCC(=O)N[C@@H]1CC[C@@H]1[C@@H]2CC[C@]2(C)[C@@H](OC(=O)COc3ccc(N(CCCl)CCCl)cc3)CC[C@@H]12
inactive: [1] 0.45% | [2] 4.7% | [3] 0.15% | [4] 11.8% | [5] 5.75% | [6] -12.8%

CCOC(=O)/C(=C/c1ccc[nH]1)P(=O)(OCC)OCC
inactive: [1] -28.6% | [2] -26.1% | [3] -31.8% | [4] 5.65% | [5] 6.6% | [6] -42.1%

O=C(c1ccccc1)C1C(c2ccccc2)N1Cc1ccccc1 (stereo not given)
inactive: [1] 0.35% | [2] 12.2% | [3] 10.2% | [4] 6.15% | [5] 9.65% | [6] -2.9%

CCCCN1C(=O)C(=C/C=C/C=C2\Oc3ccccc3N2CCCS(=O)(=O)O)C(=O)N(CCCC)C1=S
inactive: [1] 18% | [2] 2.9% | [3] 3.75% | [4] 15.7% | [5] -3.9% | [6] 27%

CCCN(CCC)C(=O)[S-].CCCN(CCC)C(=O)[S-].[Ni+2]
inactive: [1] 35% | [2] -6.25% | [3] 33.4% | [4] -38.6% | [5] 2.7% | [6] -3.5%

O=S(=O)(O)O/N=C(\Cc1ccccc1)SC1OC(CO)C(O)C(O)C1O (stereo not given)
inactive: [1] -2.45% | [2] -7.1% | [3] -2.55% | [4] -7% | [5] -0.75% | [6] -3.25%

[Cl][Sn]([Cl])([c]1ccccc1)[c]1ccccc1.c1ccncc1
active: [1] 96.8% | [2] 98.8% | [3] 98.8% | [4] 97.5% | [5] 98.1% | [6] 97.7%

CC1CNC2C(=O)NC(=O)NC2N1 (stereo not given)
inactive: [1] 3.15% | [2] 1.95% | [3] -10.2% | [4] -5.25% | [5] 5.2% | [6] -4.7%

O=C(O)/C=C\c1c[nH]c2ccccc12 (tested in a mixture with another compound)
inactive: [1] -3.3% | [2] -7.35% | [3] -13.4% | [4] 0.95% | [5] -10.8% | [6] -12.2%

CC(C)C(Br)C(N)=O (stereo not given)
inactive: [1] -36.1% | [2] -31.1% | [3] 9.75% | [4] -24.6% | [5] -2.85% | [6] -14.8%

N#CCCCBr
inactive: [1] -2.7% | [2] -15.8% | [3] 7.2% | [4] -13.8% | [5] -2% | [6] 11.8%

COc1ccccc1CC(C)N (stereo not given)
inactive: [1] 1.35% | [2] -5.6% | [3] 8.3% | [4] 16% | [5] 16.1% | [6] 16.3%

CC1=CC=NC(Cl)(Cl)N1
inactive: [1] 19.4% | [2] -9.6% | [3] -15.7% | [4] 13.6% | [5] -1.35% | [6] 20.4%

C[N+](C)(C)CC1CCCCC1=O (stereo not given)
inactive: [1] 24.1% | [2] 11.6% | [3] 17.9% | [4] 21.8% | [5] 11.7% | [6] 44.5%

Cc1ccc2[nH]cc(CCN(C)C)c2c1
inactive: [1] 22.6% | [2] -16.5% | [3] 8.25% | [4] 7.65% | [5] 10.2% | [6] 19.6%

CC(C)(C)OC(=O)NCC(=O)NC(CSC(c1ccccc1)c1ccccc1)C(=O)NCC(=O)O (stereo not given)
inactive: [1] 8.45% | [2] 7.3% | [3] 11% | [4] -6.35% | [5] -4.9% | [6] 15.1%

C[CH2][Pb]([CH2]C)([CH2]C)[O]C(=O)c1ccccc1
inactive: [1] -0.3% | [2] 1.6% | [3] 10.2% | [4] -3.35% | [5] 1.35% | [6] 5.35%

O=c1nc2n(CCN(CCCl)CCCl)c3cc(Cl)c(Cl)cc3nc-2c(=O)[nH]1
inactive: [1] 38% | [2] -1.65% | [3] 45% | [4] 34.6% | [5] 3.65% | [6] 26.4%

Cc1nc2ccccc2c(=O)n1-c1ccc(N(CCCl)CCCl)cc1
inactive: [1] -0.6% | [2] -9.25% | [3] -17.1% | [4] -6.9% | [5] 4.8% | [6] 4.5%

COC1=C(OC)C23CCc4ccc(OC)c(O)c4C2(CCN3)CC1=O (stereo not given)
inactive: [1] 7.5% | [2] -10.7% | [3] 25.2% | [4] 14.1% | [5] 1.6% | [6] -27.4%

CC1(C)N=C(N)N=C(N)N1c1ccc(Cl)c(CCCCc2ccc(S(=O)(=O)F)cc2)c1
active: [1] 99.8% | [2] 99.8% | [3] 99.2% | [4] 99.4% | [5] 99.6% | [6] 99.8%

CC[P+](C#Cc1ccccc1)(c1ccccc1)c1ccccc1
active: [1] 85.8% | [2] 88.9% | [3] 89% | [4] 87.2% | [5] 87.4% | [6] 87.5%

O=[As](O)(O)c1cc(F)ccc1F
inactive: [1] -5.75% | [2] -4.3% | [3] -11.4% | [4] -15.3% | [5] -8% | [6] -8.3%

CC1=C(C)C(=O)C(C)=C(C)C1=O
inactive: [1] 25.2% | [2] 8.7% | [3] -9.6% | [4] -10.7% | [5] 5.15% | [6] 13.2%

CC(OC(N)=O)C(F)(F)C(F)F (stereo not given)
inactive: [1] -26.6% | [2] -9.15% | [3] 1.35% | [4] -39.2% | [5] -12.8% | [6] -1.85%
